# UBC13 polyUb = UBC13 polyubiquitin chain formation inhibitors, primary screen, biochemical, TR-FRET, uHTS | Ubiquitin-conjugating enzyme E2 N (Homo sapiens), P61088 | inhibition, % at 20 µM | actives 0.47% (n = 330,000) | AID 485273, 2010; in the data active = inhibition above about 45%, passing the limit was not always enough
# MEKK2 mut-MEK5 = MEK5 binding signal on mutant MEKK2 PB1, primary screen, biochemical, multiplex bead flow cytometry, Alexa488-MEK5 | Alexa488-MEK5 binding to MEKK2 mutant | percent response, % at 10 µM | actives 0.35% (n = 290,000); in the data active = percent response above about 24%, passing the limit was not always enough
# MEKK2wt PB1 HTS = modulators of MEK5 binding to wildtype MEKK2, primary screen, biochemical, multiplex bead flow cytometry, Alexa488-MEK5; actives 1.1% (n = 290,000); Alexa488-MEK5 binding to MEKK2 WT; actives lie on both sides; binding response (% of control), % at 10 µM; AID 1531, 2009; Mitogen-activated protein kinase kinase kinase 2 (Homo sapiens), Q9Y2U5; in the data active = binding response below about 67% or above about 130%
# ATG4B inhibitor = ATG4B protease inhibitors, primary screen, biochemical, fluorescence, uHTS. Cysteine protease ATG4B (Homo sapiens), Q9Y4P1. ATG4B cleavage of LC3-PLA2, NBD-HPC fluorescence, 1 h. inhibition, % at 8.33 µM. actives 0.51% (n = 340,000); in the data active = inhibition above about 40%
# MEKK3 PB1 HTS = modulators of MEKK3-MEK5 PB1 binding, primary screen, biochemical, wildtype MEKK3, multiplex bead flow cytometry, Alexa488-MEK5; Mitogen-activated protein kinase kinase kinase 3 (Homo sapiens), Q99759; bead-based flow cytometry, Alexa488-MEK5 binding to MEKK3; actives lie on both sides; 0 = blocked by unlabeled MEK5, 100 = vehicle; binding response (% of control), % at 10 µM; actives 1.4% (n = 290,000); AID 1529, 2009;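 active = binding response more than 3 SD above or below the average of its plate-row segment, actives on both sides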;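 note: Alexa488 bead fluorescence after subtracting the streptavidin-only scavenger bead signal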
# PREPL inh = PREPL enzyme inhibitors, primary screen, biochemical, fluorescence polarization. actives 0.68% (n = 320,000). inhibition, % at 5.96 µM. recombinant PREPL, fluorescence polarization activity-based probe. Prolyl endopeptidase-like (Homo sapiens), Q4J6C6; in the data active = inhibition above about 43%;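 note: 0% = enzyme with DMSO and 100% = wells lacking enzyme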
# Target sequence (Q4J6C6 whole entry, looked up): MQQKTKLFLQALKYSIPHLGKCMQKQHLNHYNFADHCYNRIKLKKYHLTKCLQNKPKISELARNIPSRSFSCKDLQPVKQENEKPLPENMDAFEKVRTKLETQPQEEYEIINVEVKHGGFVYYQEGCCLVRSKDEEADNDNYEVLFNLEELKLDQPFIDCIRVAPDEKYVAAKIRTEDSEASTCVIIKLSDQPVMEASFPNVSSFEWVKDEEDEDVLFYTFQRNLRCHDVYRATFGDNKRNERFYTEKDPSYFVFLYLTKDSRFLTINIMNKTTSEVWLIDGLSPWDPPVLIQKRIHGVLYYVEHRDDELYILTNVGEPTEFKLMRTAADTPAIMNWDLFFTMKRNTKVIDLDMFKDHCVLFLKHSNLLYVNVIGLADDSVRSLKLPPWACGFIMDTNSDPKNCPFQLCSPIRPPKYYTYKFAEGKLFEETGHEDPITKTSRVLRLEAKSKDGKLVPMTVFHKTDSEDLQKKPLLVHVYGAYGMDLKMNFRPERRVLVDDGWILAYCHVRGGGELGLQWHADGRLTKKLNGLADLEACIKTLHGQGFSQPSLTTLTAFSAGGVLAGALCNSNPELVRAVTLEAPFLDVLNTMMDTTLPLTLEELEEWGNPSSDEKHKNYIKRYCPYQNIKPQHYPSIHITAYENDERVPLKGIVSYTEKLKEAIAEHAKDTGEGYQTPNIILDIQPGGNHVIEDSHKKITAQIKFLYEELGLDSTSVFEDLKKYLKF
# MEKK2wt confirm = modulators of MEK5 binding to wildtype MEKK2, confirmation, biochemical, single concentration, multiplex bead flow cytometry; actives 2.4% (n = 5,900); binding response (% of control), % at 10 µM; Alexa488-MEK5 binding to MEKK2 WT; actives lie on both sides; shares compounds with MEKK3 PB1 HTS; in the data active = binding response below about 16% or above about 210%; inactive = in between
# MEKK2mut-MEK5 = mutant MEKK2 PB1-MEK5 binding signal retest – biochemical, single concentration, multiplex bead flow cytometry, confirmation | percent response, % at 10 µM | shares compounds with MEKK3 PB1 HTS | Alexa488-MEK5 binding to MEKK2 mutant | AID 1893, 2009 | actives 2% (n = 5,900); in the data active = percent response mostly above about 71%, no sharp cut-off; inactive = mostly below about 38%;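 note: higher means compound restores mutant binding toward wildtype level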
# MEKK3-MEK5 inh = MEKK3 wild-type PB1 binding to MEK5, inhibitors, confirmation, biochemical, bead multiplex flow cytometry, single concentration, wildtype. shares compounds with MEKK3 PB1 HTS. Alexa488-MEK5 binding to MEKK3; stronger effect = lower value. binding response (% of control), % at 10 µM. actives 1.8% (n = 5,900). AID 1894, 2009;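 active = binding response below 72% of control, or above a set upper limit, though filed actives all read lower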;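 note: 100% = DMSO only wells and 0% = binding blocked by excess unlabeled MEK5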
# An asterisk follows results filed as active; nt = no result shown; [ ] = another dose, or the depositor's remark. Rows were chosen to be rich in hits. Some 3.1% of all compounds tested hit in one or more screens of this group.
SMILES,UBC13 polyUb,MEKK2 mut-MEK5,MEKK2wt PB1 HTS,ATG4B inhibitor,MEKK3 PB1 HTS,PREPL inh,MEKK2wt confirm,MEKK2mut-MEK5,MEKK3-MEK5 inh
CNC(=O)c1nn(-c2ccc(C)cc2)ccc1=O,3,25*,122,-2,118,-5,97,-7,98
CCN1CCCC1CNC(=O)c1cc2c(-c3ccc(Cl)cc3)nn(C)c2s1 (stereo unspecified),41,29*,210*,4,112,-72,167,31,101
CCCN(CC(=O)Nc1ccc(C(N)=O)cc1)CC(=O)Nc1ccc(Cl)cc1Cl,-1,1,106,-5,134*,-109,101,-3,101
CC(C)NC(=S)N/N=C/c1ccc(C(C)(C)C)cc1,-7,-1,102,-7,109,8,nt,nt,nt
COc1cc(C(CC(=O)N2CCOCC2)c2c(OC)cc(OC)c3ccc(=O)oc23)cc(OC)c1OC (stereo unspecified),-2,3,134,-6,118,3,nt,nt,nt
Cc1oc(/C=N/NC(=O)CC2(C)OCCO2)cc1Br,-3,2,111,1,132*,3,107,6,106
C#CCOCCOCCOCCNc1nc(N2CCN(C(=O)Cn3cc(CCO)nn3)CC2)nc(N2CCN(C(=O)Cn3cc(CCCCN)nn3)CC2)n1,nt,nt,nt,-4,nt,nt,nt,nt,nt
COc1cc(O)c(C(CC(=O)N2CCN(c3ccccc3)CC2)c2ccc3c(c2)OCO3)c(OC)c1 (stereo unspecified),6,0,153*,-1,130*,6,100,-7,104
CC1CN(c2nc3ccccc3nc2C(C#N)C(=O)NC2CCCCC2)CC(C)O1 (stereo unspecified),-5,-49,22*,nt,15*[inhibitor],0,106,10,103
CCN(CC)CCCNC(=O)C1CCN(c2ncnc3c2sc2cccc(F)c23)CC1,25,24,132,-2,116,16,nt,nt,nt
C/C(=C\c1ccccc1)CN1CCC(C(=O)N2CCCCC2)CC1,-2,3,109,-9,138*,27,104,4,102
COc1ccc(N2CCN(CCCNC(=O)Cn3c(=O)c4cccn4c4cccnc43)CC2)cc1,10,11,138*,-12,102,13,143,29,99
Cc1cccc(C)c1NC(=O)C(=O)NCCCN1CCOCC1,2,-1,93,2,61*[inhibitor],3,100,-1,103
CCOC(=O)C1CCN(S(=O)(=O)c2ccc(-c3ccccn3)s2)CC1,-3,25,129,-6,130*,-16,99,-3,101
Cc1c(Cl)ccc2c(C(=O)Nc3cc(C(C)(C)C)on3)cc(-c3ccccn3)nc12,4,4,99,-6,100,-1,nt,nt,nt
Cc1cc(NC(=O)CCSc2ccccc2)ccc1Br,-2,-1,113,-6,133*,-22,104,-4,105
COc1cc(/C=C/C(=O)C2C(=O)C=C(C)OC2=O)cc(OC)c1O (stereo unspecified),-12,3,117,2,135*,-3,104,-4,100
Cc1ccc2oc(=O)n(CCCOc3ccccc3)c2c1,2,4,121,-3,125*,-11,102,9,102
COC(=O)N[C@H](CC(C)=O)c1ccccc1,3,1,92,nt,105,0,nt,nt,nt
CC(O)C(NS(=O)(=O)c1ccc(Cl)cc1)C(=O)OCC(=O)c1c[nH]c2ccccc12 (stereo unspecified),1,-21,79,18,76,-41,nt,nt,nt
Cc1cc(C(=O)COC(=O)CC2Sc3ccccc3NC2=O)c(C)n1-c1ccccc1 (stereo unspecified),0,0,105,3,136*,-28,93,-10,96
O=C(CSc1ccc(Cl)cc1)Nc1ccc(NC(=O)c2ccco2)cc1,0,1,98,4,97,-5,nt,nt,nt
Cc1noc(/C=C/c2ccco2)c1S(=O)(=O)N1CCC(C(=O)NC(C)c2ccccc2)CC1 (stereo unspecified),-27,4,105,-2,105,12,nt,nt,nt
COc1cccc(CN(C(=O)COc2ccc(C)cc2)C2CCS(=O)(=O)C2)c1 (stereo unspecified),9,3,104,-3,104,5,nt,nt,nt
CCCN1C(=O)c2cccc3c(N4CCCCC4)ccc(c23)C1=O,nt,-4,60*[inhibitor],-11,87,0,97,0,102
SMILES,UBC13 polyUb,MEKK2 mut-MEK5,MEKK2wt PB1 HTS,ATG4B inhibitor,MEKK3 PB1 HTS,PREPL inh,MEKK2wt confirm,MEKK2mut-MEK5,MEKK3-MEK5 inh
CC(=O)CN1Cc2ccccc2/C1=N\C(=O)Nc1ccccc1,-2,-9,86,3,77*[inhibitor],4,101,-6,101
COc1ccc(-c2csc(N(CCCN(C)C)C(=O)c3ccc(Br)cc3)n2)cc1,21,11,142*,0,110,-35,135,16,103
COc1ccc(N2CCN(C(CNC(=O)C(=O)NCc3ccc4c(c3)OCO4)c3ccco3)CC2)cc1 (stereo unspecified),-1,-4,99,1,103,25,nt,nt,nt
O=S(=O)(Nn1c(O)c(C=C2N=c3ccccc3=N2)sc1=S)c1ccccc1,-25,-4,86,-3,100,19,nt,nt,nt
COc1ccc(/C=C2/C(=O)N(c3ccccc3)N=C2C)cc1OC,-34,3,109,-2,107,nt,nt,nt,nt
Cc1cc(Cl)ccc1OCC(=O)NNC(=O)CCOc1ccccc1,10,nt,nt,-5,nt,-3,nt,nt,nt
COc1cc(CN(C2CCCCC2C)S(=O)(=O)c2ccc(S(=O)(=O)NC3CC3)cc2)cc(OC)c1OC (stereo unspecified),-6,-2,114,-12,111,6,nt,nt,nt
CCN1CCN(Cc2ccc(NC(=O)c3ccc(C)c(NC(=O)c4ccno4)c3)cc2C(F)(F)F)CC1,8,7,96,5,95,-8,nt,nt,nt
CC(C)c1ccc(CNC(=O)C(=O)NCCCn2ccnc2)cc1,-4,-10,94,0,107,15,nt,nt,nt
O=C(N/N=C/c1ccc(Cl)cc1Cl)c1n[nH]c2c1CCCC2,-26,1,105,-3,128*,1,102,-4,103
